Experimental data reported in PubChem BioAssay AID1159580 (chemical genetic matrix, 2015).
Where “and” joins values, the source holds several entries; their conditions need not be identical. Equal values may be shown once. The whole screen tested about 5,500 compounds, of which about 2,000 (36%) were called active. Another 18% or so got no clear call; they are omitted. No stated cut-off is given here; in the data, active means normalized growth mostly below about 0.91 (no sharp cut-off); inconclusive means no clear call, values can overlap the other calls; inactive means mostly above about 0.92. This is one part of the list.

Experiment: chemical genetic growth profiling, strain panel (AID 1159580);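 further: tested at 20 µM; growth read once vehicle control cultures reached saturation at 30 °C; 1 = growth at the plate median or of vehicle wells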
Conditions: S. cerevisiae deletion strains, growth OD

Measured: normalized growth

C[C@]12CCC3C(CC[C@H]4C[C@@H](O)CC[C@]34C)C1CCC2=O (some centres undefined)
inactive: locus YAL030W, strain snc1, stronger effect = lower value 1.01 | locus YBL061C, strain skt5, stronger effect = lower value 1.02 | locus YBR021W, strain FUR4, stronger effect = lower value 0.857 | locus YBR023C, strain chs3, stronger effect = lower value 0.989 | locus YBR171W, strain sec66, stronger effect = lower value 1.01 | locus YBR229C, strain ROT2, stronger effect = lower value 1.02 | locus YBR231C, strain swc5, stronger effect = lower value 1 | locus YBR279W, strain paf1, stronger effect = lower value 0.994 | locus YCL011C, strain gbp2, stronger effect = lower value 0.937 | locus YCL016C, strain dcc1, stronger effect = lower value 0.916 | locus YCL061C, strain MRC1, stronger effect = lower value 0.961 | locus YCL069W, strain vba3, stronger effect = lower value 1.01 | locus YCR088W, strain abp1, stronger effect = lower value 1.05 | locus YDL005C, strain med2, stronger effect = lower value 1.03 | locus YDL040C, strain nat1, stronger effect = lower value 1.05 | locus YDL074C, strain BRE1, stronger effect = lower value 0.792 | locus YDL101C, strain DUN1, stronger effect = lower value 0.918 | locus YDL185W, strain tfp1, stronger effect = lower value 0.949 | locus YDR001C, strain nth1, stronger effect = lower value 1.05 | locus YDR069C, strain doa4, stronger effect = lower value 0.979 | locus YDR101C, strain arx1, stronger effect = lower value 0.95 | locus YDR159W, strain sac3, stronger effect = lower value 0.938 | locus YDR297W, strain sur2, stronger effect = lower value 1.02 | locus YDR334W, strain swr1, stronger effect = lower value 1.08 | locus YDR335W, strain msn5, stronger effect = lower value 1.02 | locus YDR388W, stronger effect = lower value 0.935 | locus YEL003W, strain gim4, stronger effect = lower value 0.977 | locus YEL037C, strain rad23, stronger effect = lower value 1.03 | locus YEL061C, strain CIN8 (second series), stronger effect = lower value 1.04 | locus YER015W, strain faa2, stronger effect = lower value 1.04 | locus YER016W, strain bim1, stronger effect = lower value 1.03 | locus YER110C, stronger effect = lower value 1.03 | locus YER111C, strain swi4, stronger effect = lower value 1.03 | locus YER155C, strain BEM2 (second series), stronger effect = lower value 1 | locus YGL078C, strain dbp3, stronger effect = lower value 0.931 | locus YGL167C, strain pmr1, stronger effect = lower value 1.03 | locus YGL173C, strain kem1, stronger effect = lower value 0.943 | locus YGL227W, strain vid30, stronger effect = lower value 1.06 | locus YGL240W, strain doc1, stronger effect = lower value 0.968 | locus YHR013C, strain ard1, stronger effect = lower value 0.899 | locus YHR027C, strain rpn1, stronger effect = lower value 1.03 | locus YHR079C, strain IRE1 (second series), stronger effect = lower value 0.94 | locus YHR079C, strain IRE1, stronger effect = lower value 0.893 | locus YHR094C, strain hxt1, stronger effect = lower value 1.03 | locus YIL073C, strain SPO22, stronger effect = lower value 0.735 | locus YIL125W, strain kgd1, stronger effect = lower value 0.98 | locus YJL092W, strain hpr5, stronger effect = lower value 0.988 | locus YJL095W, strain BCK1 (second series), stronger effect = lower value 0.923 | locus YJL115W, strain asf1, stronger effect = lower value 1.04 | locus YJL129C, strain trk1, stronger effect = lower value 0.948 | locus YJL134W, strain LCB3, stronger effect = lower value 1.02 | locus YJL154C, strain vps35, stronger effect = lower value 1.06 | locus YJL168C, strain set2, stronger effect = lower value 1.03 | locus YJL187C, strain SWE1, stronger effect = lower value 1.03 | locus YJR043C, strain POL32, stronger effect = lower value 0.895 | locus YJR066W, strain TOR1, stronger effect = lower value 0.875
active: locus YAL021C, strain ccr4, stronger effect = lower value 0.854 | locus YAL026C, strain drs2, stronger effect = lower value 0.505 | locus YBR009C, strain hhf1, stronger effect = lower value 0.896 | locus YCL029C, strain bik1, stronger effect = lower value 0.842 | locus YDL035C, strain GPR1, stronger effect = lower value 0.697 | locus YDL192W, strain arf1, stronger effect = lower value 0.838 | locus YDR137W, strain rgp1, stronger effect = lower value 0.48 | locus YDR162C, strain NBP2, stronger effect = lower value 0.585 | locus YDR195W, strain ref2 1.44 [resistant] | locus YDR318W, strain mcm21, stronger effect = lower value 0.764 | locus YDR392W, strain spt3, stronger effect = lower value 0.224 | locus YDR502C, strain sam2, stronger effect = lower value 0.749 | locus YEL061C, strain CIN8, stronger effect = lower value 0.908 | locus YER155C, strain BEM2, stronger effect = lower value 0.856 | locus YER167W, strain BCK2, stronger effect = lower value 0.872 | locus YFR010W, strain ubp6, stronger effect = lower value 0.9 | locus YGL086W, strain mad1, stronger effect = lower value 0.9 | locus YGL248W, strain PDE1, stronger effect = lower value 0.696 | locus YGL253W, strain hxk2, stronger effect = lower value 0.87 | locus YGR078C, strain PAC10, stronger effect = lower value 0.843 | locus YGR135W, strain pre9, stronger effect = lower value 0.711 | locus YHR129C, strain ARP1, stronger effect = lower value 0.766 | locus YHR142W, strain chs7, stronger effect = lower value 0.853 | locus YHR200W, strain rpn10, stronger effect = lower value 0.883 | locus YIL066C, strain RNR3, stronger effect = lower value 0.628 | locus YIR030C, strain dcg1, stronger effect = lower value 0.868 | locus YJL164C, strain tpk1, stronger effect = lower value 0.859 | locus YJL166W, strain qcr8, stronger effect = lower value 0.877 | locus YJL187C, strain SWE1 (second series), stronger effect = lower value 0.796 | locus YJR075W, strain HOC1, stronger effect = lower value 0.857 | locus YKL009W, strain mrt4, stronger effect = lower value 0.832
0.785 (active) and 0.897 (inactive): locus YHR030C, strain SLT2, stronger effect = lower value
0.309 (active) and 0.911 (inactive): locus YJL095W, strain BCK1, stronger effect = lower value
